Results on 17 compounds are retold here after PubChem BioAssay (NCATS).

SMILES strings stand for the structures. Inconclusive results are not listed. A number with no mark means an inactive call. The source made the active and inactive calls. Calls come from the whole dose curve; as a rule, active = well fitted inhibition curve with a large enough effect; inconclusive = small, poorly fitted or top-dose-only effect; inactive = flat fitted curve, though single readings scatter.

Experiment [1] is described as follows: qHTS profiling for inhibitors of Plasmodium falciparum proliferation (AID 504749).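 For activity, negative = inhibition: 0% = DMSO vehicle and full inhibition = artemisinin control.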 Note: nearly all actives have a fitted effect of over 60% in size. The following applies: P. falciparum in erythrocytes, SYBR Green DNA, 72 h. The method, boiled down:
(§1)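 P. falciparum-infected erythrocytes (0.3% parasitemia, 2.5% hematocrit final) were exposed to compounds for 72 h at 37 C in 5% CO2, then lysed with SYBR Green buffer overnight at room temperature; parasite DNA fluorescence was normalized to artemisinin and DMSO controls.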
In general terms: qHTS replaces the single test concentration by a dilution series.

Another experiment relates to 3D7. The experiment is described as above. The following applies: P. falciparum in erythrocytes, SYBR Green DNA, 72 h; series mostly up to 28.7 µM. The method, boiled down: as §1
The subject of another experiment is 7G8. The description is as above. The following applies: P. falciparum in erythrocytes, SYBR Green DNA, 72 h; series mostly up to 28.7 µM. The method, boiled down: as §1
Another experiment has as its system AA1029. The description is as above. The following applies: P. falciparum in erythrocytes, SYBR Green DNA, 72 h; series mostly up to 28.7 µM. The method, boiled down:
as §1

A further experiment relates to AS120. Described as above. The conditions noted are these: P. falciparum in erythrocytes, SYBR Green DNA, 72 h; series mostly up to 28.7 µM. The method, boiled down:
as §1

For the next experiment, the system named is ATS189. The description is as above. The conditions noted are these: P. falciparum in erythrocytes, SYBR Green DNA, 72 h; series mostly up to 28.7 µM. The method, boiled down:
as §1

Another experiment has as its system ATS95. Described as above. The conditions noted are these: P. falciparum in erythrocytes, SYBR Green DNA, 72 h; series mostly up to 28.7 µM. The method, boiled down: as §1
Another experiment deals with C2A. Described as above. The conditions noted are these: P. falciparum in erythrocytes, SYBR Green DNA, 72 h; series mostly up to 28.7 µM. The method, boiled down:
as §1

In the next experiment the test system is CP185. The experiment is described as above. The following applies: P. falciparum in erythrocytes, SYBR Green DNA, 72 h; series mostly up to 28.7 µM. The method, boiled down: as §1
A further experiment concerns CP191. The experiment is described as above. The conditions noted are these: P. falciparum in erythrocytes, SYBR Green DNA, 72 h; series mostly up to 28.7 µM. In short, it runs like this:
as §1

The mark [2] stands for this setting: at 28.7 µM (top of the series), parasite line A.
Where [3] appears, read: at 28.7 µM (top of the series), parasite line B.
Setting [4] is: at 12.8 µM (top of the series), parasite line A.
Where [5] appears, read: at 12.8 µM (top of the series), parasite line B.
Potency is the fitted concentration of half-maximal effect.

With `COc1cccc2c1C(=O)c1c(O)c3c(c(O)c1C2=O)C[C@@](O)(C(C)=O)C[C@@H]3O[C@H]1C[C@H](N)[C@H](O)[C@H](C)O1`, the Potency is 3.55 µM (active) in [1] (parasite line A); 7.08 µM (active) in experiment [1] (parasite line B); 2 µM (active) in the experiment on 3D7; 1.26 µM (active) in the experiment with 7G8; 4.47 µM (active) in the experiment on AA1029; 3.98 µM (active) in the experiment on AS120. The Potency is 8.91 µM (active) in the experiment with ATS189; 4.47 µM (active) in the experiment on ATS95; 3.16 µM (active) in the experiment on C2A; 4.47 µM (active) in the experiment on CP185; 3.16 µM (active) in the experiment on CP191.
As to `O=C(O)CNC(=O)c1ccccc1`, the activity, negative = inhibition was -0.717% in experiment [1] (setting [2]) and 10.3% in [1] (setting [3]). For the same compound, the Potency entry in the experiment with 3D7, in the experiment on 7G8, in the experiment with AA1029, with AS120, in the experiment on ATS189 and with ATS95 was “inactive” throughout. Also, the Potency result in the experiment with C2A, in the experiment with CP185 and in the experiment with CP191 was “inactive” throughout.
Take `COC1=CC(=O)C[C@@H](C)[C@]12Oc1c(Cl)c(OC)cc(OC)c1C2=O`: the activity, negative = inhibition is 4.87% in experiment [1] (setting [2]) and -1.47% in [1] (setting [3]). The Potency entry in the experiment with 3D7, in the experiment on 7G8, with AA1029, with AS120, in the experiment with ATS189 and in the experiment on ATS95 was “inactive” each time. Also, the Potency result in the experiment with C2A, in the experiment on CP185 and with CP191 was “inactive” throughout.
On to `CN(C)/N=N/c1nc[nH]c1C(N)=O`, for which the activity, negative = inhibition is 8.05% in experiment [1] (setting [2]) and 1.17% in [1] (setting [3]). Besides, the Potency result in the experiment with 3D7, in the experiment on 7G8, in the experiment with AA1029, with AS120, in the experiment with ATS189 and in the experiment with ATS95 was “inactive” in each case. Also, the Potency entry in the experiment with C2A, in the experiment with CP185 and in the experiment with CP191 was “inactive” each time.
Regarding `COc1cc2c(cc1OC)C(C(C(=O)N(CCc1ccc(OC)c(OC)c1OC)CCc1ccc(OC)c(OC)c1OC)c1ccccc1)=NCC2` (configuration not stated), the activity, negative = inhibition was 14.8% in experiment [1] (setting [2]) and -1.99% in [1] (setting [3]). Besides, the Potency in the experiment on 3D7 is 4.47 µM (active); in the experiment with 7G8, 0.316 µM (active); with AA1029, 2.51 µM (active); in the experiment with ATS95, 3.55 µM (active); in the experiment with CP185, 10 µM (active); in the experiment with CP191, 10 µM (active). For the same compound, the Potency result in the experiment with AS120, with ATS189 and with C2A was “inactive” each time.
On to `O=c1ccc2ccccc2o1`, for which the results for the activity, negative = inhibition in experiment [1] (setting [2]) and in experiment [1] (setting [3]) were 10.1% and 1.35%, respectively. In addition, the Potency result in the experiment on 3D7, in the experiment on 7G8, in the experiment with AA1029, in the experiment on AS120, in the experiment on ATS189 and with ATS95 was “inactive” throughout. Also, the Potency result in the experiment with C2A, in the experiment on CP185 and in the experiment on CP191 was “inactive” each time.
Take `O=C(OCCOCCO)c1ccccc1Nc1cccc(C(F)(F)F)c1`: the activity, negative = inhibition in [1] (setting [4]) was 9.49%; in experiment [1] (setting [5]), 3.82%. The Potency result in the experiment on 3D7, in the experiment on 7G8, in the experiment with AA1029, with AS120, in the experiment on ATS189 and with ATS95 was “inactive” throughout. Further, the Potency result with C2A, in the experiment on CP185 and with CP191 was “inactive” throughout.
With `CCOC(=O)c1cccc(N)c1`, the values for the activity, negative = inhibition in [1] (setting [2]) and in experiment [1] (setting [3]) were 6.66% and 6.86%, respectively. In addition, the Potency entry with 3D7, in the experiment on 7G8, in the experiment on AA1029, in the experiment on AS120, in the experiment with ATS189 and in the experiment on ATS95 was “inactive” each time. The Potency result with C2A, in the experiment with CP185 and in the experiment on CP191 was “inactive” in each case.
For the compound `Cc1c(F)c(N2CCNC(C)C2)cc2c1c(=O)c(C(=O)O)cn2C1CC1` (configuration not stated), the activity, negative = inhibition was 8.42% in experiment [1] (setting [2]) and 6.98% in experiment [1] (setting [3]). Moreover, the Potency result in the experiment on 3D7, in the experiment on 7G8, in the experiment with AA1029, with AS120, in the experiment with ATS189 and with ATS95 was “inactive” each time. For the same compound, the Potency result with C2A, in the experiment with CP185 and in the experiment with CP191 was “inactive” in each case.
Take `CC(C)(C)CC(C)(C)c1ccc(OCCOCC[N+](C)(C)Cc2ccccc2)cc1`: the Potency in experiment [1] (parasite line A) was 3.55 µM (active); in experiment [1] (parasite line B) it was 5.01 µM (active); with 3D7, 1.78 µM (active); in the experiment on 7G8, 1.58 µM (active); with AA1029, 4.47 µM (active); in the experiment on AS120 it was 5.01 µM (active). For the same compound, the Potency is 7.08 µM (active) in the experiment on ATS189; 3.98 µM (active) in the experiment with ATS95; 3.16 µM (active) in the experiment on C2A; 3.55 µM (active) in the experiment with CP185; 1.58 µM (active) in the experiment on CP191.
Turning to `COC(=O)[C@@H]1CC2=CC(=O)CC[C@]2(C)[C@@]23O[C@@H]2C[C@@]2(C)[C@@H](CC[C@@]24CCC(=O)O4)[C@H]13`, the values for the activity, negative = inhibition in [1] (setting [2]) and in experiment [1] (setting [3]) were 8.39% and 17.6%, respectively. The Potency result in the experiment on 3D7, in the experiment with 7G8, with AA1029, in the experiment on AS120, in the experiment with ATS189 and with ATS95 was “inactive” each time. Also, the Potency result with C2A, with CP185 and in the experiment on CP191 was “inactive” in each case.
On to `OCc1ccccc1O`, for which the activity, negative = inhibition in [1] (setting [2]) was 6.96%; in experiment [1] (setting [3]), 8.72%. For the same compound, the Potency entry in the experiment on 3D7, with 7G8, in the experiment with AA1029, in the experiment on AS120, with ATS189 and in the experiment with ATS95 was “inactive” in each case. Moreover, the Potency entry in the experiment with C2A, in the experiment on CP185 and in the experiment with CP191 was “inactive” each time.
As for `O=C(O)c1cc2cc(Cc3cccnc3)ccc2o1`, the figures for the activity, negative = inhibition in experiment [1] (setting [2]) and in experiment [1] (setting [3]) were 9.24% and 5.6%, respectively. Further, the Potency result in the experiment with 3D7, with 7G8, in the experiment on AA1029, in the experiment with AS120, in the experiment on ATS189 and in the experiment with ATS95 was “inactive” each time. Also, the Potency result in the experiment with C2A, with CP185 and in the experiment on CP191 was “inactive” in each case.
`N[C@H](CO)C(=O)O`: the activity, negative = inhibition in [1] (setting [2]) is -0.225%; in experiment [1] (setting [3]), -23.4%. The Potency entry with 3D7, in the experiment with 7G8, with AA1029, with AS120, with ATS189 and in the experiment on ATS95 was “inactive” throughout. Also, the Potency result with C2A, with CP185 and in the experiment on CP191 was “inactive” throughout.
Turning to `CN1C2CCC1CC(OC(=O)c1c[nH]c3ccccc13)C2` (configuration not stated), the figures for the activity, negative = inhibition in [1] (setting [2]) and in experiment [1] (setting [3]) were 9.99% and 3.24%, respectively. Besides, the Potency entry in the experiment on 3D7, in the experiment with AA1029, in the experiment on AS120, with ATS189, with ATS95 and in the experiment with C2A was “inactive” each time. The Potency result with CP185 and in the experiment on CP191 was “inactive” throughout. Also, the Potency in the experiment with 7G8 is 10 µM (active).
Regarding `C=CCc1ccc(O)c(OC)c1`, the activity, negative = inhibition in [1] (setting [2]) was 9.84%; in [1] (setting [3]), 1.91%. For the same compound, the Potency result in the experiment with 3D7, in the experiment with 7G8, with AA1029, with AS120, in the experiment with ATS189 and in the experiment with ATS95 was “inactive” each time. The Potency entry with C2A, in the experiment on CP185 and with CP191 was “inactive” throughout.
As to `O=C1c2ccccc2C(=O)C1c1ccccc1`, the activity, negative = inhibition in experiment [1] (setting [4]) was 17.2%; in experiment [1] (setting [5]) it was 11.5%. For the same compound, the Potency result in the experiment on 3D7, in the experiment with 7G8, in the experiment with AA1029, in the experiment on AS120, in the experiment with ATS189 and in the experiment on ATS95 was “inactive” each time. Further, the Potency entry with C2A, with CP185 and in the experiment on CP191 was “inactive” each time.
